Screens deposited in PubChem BioAssay by National Center for Advancing Translational Sciences (NCATS).
This is a sample that favours compounds with a hit; in the whole collection about 11% have one here.
L3MBTL1 block: inhibitors of human L3MBTL1. Q9Y468. AlphaScreen L3MBTL1–H3K9me1 peptide binding. Potency, µM (doses to about 57.1 µM), for the others: at the top dose activity, negative = inhibition, hits mostly inhibitors. 230,000 compounds, 0.66% hits; also: potency is read from the fitted curve at half-maximal effect; % is scaled to controls: 0 for no effect and ±100 for the full control effect; nearly all actives have a fitted effect of over 60% in size
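L3MBTL1 50 nM + b-AHA-H3(1-15)K9me1 75 nM, 30 min RT; compound added, 30 min RT; streptavidin donor/Ni-chelate acceptor beads 10 ug/mL each final, 30 min RT dark; AlphaScreen read.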
G9a inh: G9a (human) methyltransferase inhibition; 350,000 compounds, 8.8% hits; Q96KQ7; AID 504332; Potency, µM (doses to about 102 µM), inactives show top-dose activity, negative = inhibition, usual class: inhibitors; G9a H3K9 monomethylation, AlphaScreen, 2 h; also: potency is read from the fitted curve at half-maximal effect; % is scaled to controls: 0 for no effect and ±100 for the full control effect; nearly all actives have a fitted effect of over 75% in size
Target sequence (Q96KQ7 913-1193 limits assumed): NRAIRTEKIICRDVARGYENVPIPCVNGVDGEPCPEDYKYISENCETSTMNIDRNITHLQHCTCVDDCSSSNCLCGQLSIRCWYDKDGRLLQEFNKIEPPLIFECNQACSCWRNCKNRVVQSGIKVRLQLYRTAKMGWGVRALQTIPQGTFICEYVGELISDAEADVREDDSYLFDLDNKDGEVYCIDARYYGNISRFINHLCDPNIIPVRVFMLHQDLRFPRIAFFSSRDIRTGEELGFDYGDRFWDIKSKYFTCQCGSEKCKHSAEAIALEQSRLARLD
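Signal arises when biotinylated H3K9 peptide, once monomethylated, bridges streptavidin donor and antibody-captured acceptor beads. Enzyme at 20 nM was preincubated 15 min with test compounds; peptide 500 nM and SAM 20 uM then reacted for 2 h.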
BAZ2B inh: BAZ2B (human) inhibition; Q9UIF8; AID 504333; AlphaScreen BAZ2B-H3K14Ac peptide displacement; 360,000 compounds, 4.4% hits; Potency, µM (doses to about 114 µM), for the others: at the highest dose activity change, negative = inhibition, hits mostly inhibitors; also: potency is read from the fitted curve at half-maximal effect; % is scaled to controls: 0 for no effect and ±100 for the full control effect; nearly all actives have a fitted effect of over 60% in size
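AlphaScreen displacement of biotin-H3(5-23)K14Ac peptide (50 nM final) from BAZ2B (50 nM final) in PBS pH 7.4, 0.01% Tween-20; complex preformed 30 min RT, then compounds (top 110 uM) 30 min RT, beads 20 min dark.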
JMJD2A Tudor inh: JMJD2A Tudor domain (human) inhibition | O75164 | AlphaScreen JMJD2A-Tudor / H3K4me3 peptide binding | AID 504339 | Potency, µM (titrated, usually from 114 µM), for inactives: top-dose activity change, negative = inhibition, usual class: inhibitors | 390,000 compounds, 4.4% hits; also: potency is read from the fitted curve at half-maximal effect; % is scaled to controls: 0 for no effect and ±100 for the full control effect; nearly all actives have a fitted effect of over 50% in size
HP1b binding inh: HP1-beta chromodomain-methylated histone interaction inhibition | Potency, µM (highest dose often 114 µM), without a hit: at the highest dose activity change, negative = inhibition, most hits filed as inhibitors | 390,000 compounds, 0.56% hits | P83916 | AlphaScreen HP1-beta / biotin-H3K9me3 peptide binding | AID 540317; also: potency is read from the fitted curve at half-maximal effect; nearly all actives have a fitted effect of over 70% in size
Target sequence (P83916 whole entry, looked up): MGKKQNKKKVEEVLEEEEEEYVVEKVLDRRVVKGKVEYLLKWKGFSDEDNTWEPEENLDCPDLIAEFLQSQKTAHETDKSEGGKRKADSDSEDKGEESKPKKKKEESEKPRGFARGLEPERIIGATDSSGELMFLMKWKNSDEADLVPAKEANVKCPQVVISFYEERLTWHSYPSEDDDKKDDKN
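Compound inhibition of the preformed complex between 50 nM HP1-beta and 50 nM biotinylated H3K9me3 peptide was read by AlphaScreen. Buffer was PBS pH 7.4 with 0.01% Tween-20. Incubations ran 30 min at room temperature, with 10 ug/mL donor/acceptor beads.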
PI5P4Ka inh: inhibitors of human PI5P4K alpha. PI5P4Kalpha enzyme, ADP-Glo luminescence, 60 min; stronger effect = lower value. max response, %. P48426. AID 652105. 330,000 compounds, 1.2% hits; active = max response of -50% or lower; inconclusive = between -30% and -50%; inactive = -30% or higher; also: value at the top dose of about 77 µM; % is scaled to controls: 0 for no effect and ±100 for the full control effect
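qHTS, 1536-well: enzyme/substrate mix, compound by pin tool, 5 microM ATP final; RT 60 min; ADP-Glo reagents 1 (45 min) then 2 (30 min); luminescence.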
An asterisk follows results filed as active; ? = inconclusive; . = not tested or not shown; ! = not active in a repeat; [ ] = dose if it differs, or a comment. Unless noted, calls follow the shape of the dose curve; as a rule, active = well fitted inhibition curve with a large enough effect; inconclusive = small, poorly fitted or top-dose-only effect; inactive = no such curve, though single readings can be large or run the other way.

SMILES	L3MBTL1 block	G9a inh	BAZ2B inh	JMJD2A Tudor inh	HP1b binding inh	PI5P4Ka inh
COc1ccc(NC(=O)c2csnn2)cc1	.	?	-35%	-3%	41%	.
CCc1ccc(S(=O)(=O)/N=C2\C=C(Nc3ccc(C(=O)O)cc3)C(=O)c3ccccc32)cc1	.	8.9µM*	7.9µM*	28µM*	?	-9
COc1cnc(-c2ccccn2)nc1Oc1ccccc1Cl	-8%	8%[59 µM]	50µM*	12%	34%	-3
Cc1ccc(NS(=O)(=O)c2cc3c(cc2F)NC(=O)CC3)cc1C	.	.	.	-7%	.	.
COc1ccc(NC(=O)CCS(=O)(=O)c2cccc3nonc23)cc1	12%	-44%	-7%	-10%	24%	8
CC(=O)Nc1cccc(C(=O)/C=C/c2ccc(/C=C/C(=O)c3cccc(NC(C)=O)c3)cc2)c1	3%	1%[59 µM]	1%	.	.	.
O=C(CN1CCCCCC1)N/N=C/c1cccs1	.	2%	79µM*	3.2µM*	-28%	.
O=C(CC1N=C2c3ccccc3N=C(SCc3ccccc3F)N2C1=O)NCc1cccs1 (centres undefined)	.	3%[59 µM]	-14%	-24%	2%	.
CCCCN(C)CCNC(=O)c1cc2c(=O)n(C)c3ccccc3c2n1C	.	-9%[59 µM]	-18%	-31%	29%	.
COc1ccc(C(=O)Nc2ccc(Nc3ccccc3)cc2)cc1[N+](=O)[O-]	-29%	?	?	35µM*	?	2
Cc1[nH]c2ccccc2c1/C=N/n1cnnc1	5%	8%[59 µM]	14%	-3%[11.4 µM]	-8%	-7
O=C(CCCN1C(=O)/C(=C\c2ccccc2)SC1=S)Nc1ccc(O)cc1C(=O)O	.	.	35µM*	5%	36%	-15
O=C(CSc1nnc2sc3ccccc3n12)c1ccco1	4%	10µM*	-1%	-19%	25%	.
Cc1ccc(NC(=O)CCn2nc(-c3ccccc3)c3ccccc3c2=O)c(C)c1	.	-27%[59 µM]	?	-22%	14%	.
O=C(c1ccco1)N1CCN(CC(O)COc2ccc(Br)cc2)CC1 (centres undefined)	.	50µM*	-3%	2%	19%	-1
CCOC(=O)c1[nH]cnc1C(=O)Nc1ccccc1OC	?	?	89µM*	?	34%	-4
CC(C)Cc1nn2c(=O)cc(COC(=O)c3cccc(NC(=O)c4cccs4)c3)nc2s1	.	-3%[12.7 µM]	-10%	-8%	30%	.
C[C@H](N=C(NC#N)Nc1ccncc1)C(C)(C)C	.	9%[21.5 µM]	.	.	.	.
C#CCn1cnc2c(cnn2-c2ccc(F)cc2)c1=O	.	8%[59 µM]	3%	-10%	16%	.
Cn1c(=O)n(C)c2cc([N+](=O)[O-])c(N3CCN(C(=O)c4cccc(F)c4)CC3)cc21	-3%	?	50µM*	-13%	-1%	0
c1cc(N2CCCCC2)nc(N2CCCCC2)n1	.	.	.	-12%	-3%	1
COc1ccc(C(C)(C)C)cc1NC(=O)COC(=O)c1ccc([N+](=O)[O-])o1	-26%	40µM*	?	20µM*	?	0
CC(C)n1c(CNC(=O)c2ccccc2F)nnc1SCC(=O)NC1CCCCC1	.	.	.	0%	25%[57 µM]	-71*
Clc1ccc(OCCN2CCOCC2)cc1	.	12%	-12%	-17%	14%	8
O=C(Cn1cnc2ccccc21)N/N=C/c1cccnc1	.	-21%	-14%	-13%	36%	0
SMILES	L3MBTL1 block	G9a inh	BAZ2B inh	JMJD2A Tudor inh	HP1b binding inh	PI5P4Ka inh
COc1ccc(/C(C)=N/NC(=O)c2nnn(-c3nonc3N)c2-c2cccs2)cc1	.	46%	0%	-7%	27%	-2
COc1ccc([N+](=O)[O-])c(S(=O)(=O)c2ccc(Cl)cc2)n1	-3%	18µM*	-29%	-28%	33%	4
CC1(C)Cc2nc3oc4c(=S)nc[nH]c4c3cc2CO1	-1%	45µM*	7%	25µM*	25%	.
CSc1ccc(S(=O)(=O)Nc2ccc(S(=O)(=O)Nc3ccc(C)cc3)cc2)cc1	.	-33%[59 µM]	-31%	?	0%	.
CC(=O)c1ccc(N2CCN(C(=O)CCc3nnc4n(C)c(=O)c5sccc5n34)CC2)cc1	.	12%[59 µM]	5%	-17%	29%	.
O=C(O)CCN1C(=O)C(=C2CCCCCC2)SC1=S	2%	45µM*	10%	-13%	35%	-10
COc1cc(/C=C(\C#N)c2[nH]nc(N)c2C#N)cc(OC)c1O	.	?	6%	-11%	?	-64*
CCCCC(=O)Nc1nnc(SCc2cc(=O)n3cc(C)ccc3n2)s1	.	-2%[59 µM]	8%	2%	24%[57 µM]	.
COc1ccc(NS(=O)(=O)c2ccc3[nH]c4c(c3c2)CCCCCC4)cc1	.	-49%[59 µM]	-2%	-5%	23%[57 µM]	.
COc1cc(/C=N/n2c(-c3n[nH]c4c3CCC4)n[nH]c2=S)cc(OC)c1O	.	?	-33%	1.1µM*	?	?
COC(=O)C1=C(C)N(C)C(C)=C(C(=O)OC)C1c1ccccc1C	1%	-6%	-2%	-3%	23%	1
Cc1ccc(C(=O)Oc2csc(=S)n2C(=O)c2ccc(C)cc2)cc1	.	1.1µM*	?	?	-7%	.
S=c1[nH]nc(-c2cc(-c3ccco3)[nH]n2)n1-c1cccc2ccccc12	?	4µM*	40µM*	89µM*	?	.
Cc1nc(C)c(-c2csc(Nc3ncccc3C)n2)s1	6%	.	2%	-21%	41%	0
COc1ccc(N2CCN(C(CNC(=O)C(=O)NCC(OC)OC)c3ccco3)CC2)cc1 (centres undefined)	.	-6%	-10%[57.1 µM]	-10%	10%	0
C(=N\n1cnnc1)/c1cccc(Oc2ccccc2)c1	.	13%[59 µM]	-10%	-8%	1%	0
COC(=O)CN1C(=O)[C@H]2[C@@H](c3ccc(C)o3)N3C(=O)CN(Cc4ccc(-c5ccccc5)cc4)C(=O)[C@@]3(C)[C@H]2C1=O	8%	40µM*	-18%	-20%	34%	-62*
COc1ccccc1C(=O)N(CCN(C)C)c1nc2cc(C)cc(C)c2s1	.	?	.	?	3%	-6
COc1ccccc1N1CCN(C2CCN(C(=O)c3cccc(F)c3)CC2)CC1	3%	8.9µM*	50µM*	28µM*	?	-9
Cc1ccc(N(CCC#N)C(=O)COC(=O)C2CCN(S(=O)(=O)c3ccc(C)c(C)c3)CC2)cc1	3%	45µM*	-32%	-3%	34%	-1
O=C1NC(=O)N(Cc2ccccc2F)C1=O	.	22µM*	-37%	-14%	12%	-18
